86 compounds from article PMC4336329 (PLoS ONE, 2015) can be followed below.

Among all 310,000 compounds or so, about 14,000 (4.5%) showed an effect of 50% or more. The effect is printed as a negative number. The list comes from a sample in which strong results are over-represented; it also holds similar structures and randomly drawn compounds.
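Also: peak tail current of the secondary pulse compared with the same well before compound.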

Sequence of human ether-à-go-go-related gene (hERG) potassium channel (Q12809 whole entry, looked up): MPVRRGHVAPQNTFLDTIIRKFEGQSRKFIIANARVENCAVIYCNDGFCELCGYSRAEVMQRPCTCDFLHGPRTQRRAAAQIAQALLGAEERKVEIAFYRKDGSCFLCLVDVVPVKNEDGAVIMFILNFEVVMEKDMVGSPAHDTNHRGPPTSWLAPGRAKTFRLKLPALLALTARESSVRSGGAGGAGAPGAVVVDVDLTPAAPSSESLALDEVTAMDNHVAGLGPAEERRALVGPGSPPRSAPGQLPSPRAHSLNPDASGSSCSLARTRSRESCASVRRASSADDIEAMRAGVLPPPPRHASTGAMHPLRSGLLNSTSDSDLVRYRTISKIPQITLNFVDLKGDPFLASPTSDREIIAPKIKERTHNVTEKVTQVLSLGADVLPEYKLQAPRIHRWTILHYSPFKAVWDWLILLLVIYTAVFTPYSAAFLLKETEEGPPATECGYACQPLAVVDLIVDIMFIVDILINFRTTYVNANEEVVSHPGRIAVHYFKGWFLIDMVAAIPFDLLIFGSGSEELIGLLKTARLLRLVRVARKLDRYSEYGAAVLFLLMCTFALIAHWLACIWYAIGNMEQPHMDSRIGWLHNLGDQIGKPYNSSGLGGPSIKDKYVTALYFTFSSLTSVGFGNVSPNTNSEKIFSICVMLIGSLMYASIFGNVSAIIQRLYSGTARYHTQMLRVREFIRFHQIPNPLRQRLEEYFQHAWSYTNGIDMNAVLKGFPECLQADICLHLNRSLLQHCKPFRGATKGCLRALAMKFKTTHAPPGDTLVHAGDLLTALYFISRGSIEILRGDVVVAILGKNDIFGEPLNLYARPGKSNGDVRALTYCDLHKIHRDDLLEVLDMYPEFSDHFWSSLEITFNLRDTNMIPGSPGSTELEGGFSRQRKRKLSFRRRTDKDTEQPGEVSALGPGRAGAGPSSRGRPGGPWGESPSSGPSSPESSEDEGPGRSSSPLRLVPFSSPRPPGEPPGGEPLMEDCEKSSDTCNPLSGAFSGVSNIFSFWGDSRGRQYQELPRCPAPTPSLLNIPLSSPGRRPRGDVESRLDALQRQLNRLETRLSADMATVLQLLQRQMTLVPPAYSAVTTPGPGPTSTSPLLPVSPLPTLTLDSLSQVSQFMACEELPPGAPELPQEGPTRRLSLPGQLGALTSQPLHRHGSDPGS

This test addresses human ether-à-go-go-related gene (hERG) potassium channel (human, UniProt Q12809). Briefly: primary screen, population patch clamp on CHO cells stably expressing hERG; higher = less effect of the substance. As to the method:
Briefly, Chinese hamster ovary (CHO) cells stably expressing the hERG channel were dislodged from tissue culture flasks and dispensed into PPC plates. […] During the recording, background leak currents were estimated by a 100 ms step to -80 mV from an initial holding potential of -70 mV and subtracted from the subsequent current measurement. The campaign was conducted in two phases using slight differences in recording protocol. In the first phase, the initial voltage pulse used a 100 ms step to -30 mV from a holding potential of -70 mV, a 2 s conditioning step to +25 mV, and a 2 s test step to -30 mV. During the second phase of the screen, the potential during the conditioning step was raised to +45 mV. In both phases of the campaign, a secondary voltage pulse was applied using the same parameters as the second phase initial pulse. The initial and secondary pulses were applied in the absence of compound, and upon application of 1 μM and 10 μM test concentrations. […]
Turning to `COc1ccc(-c2noc(CN(C(=O)c3cccs3)C(C)C)n2)cc1`, the “hERG current change (%, negative = inhibition) at 10uM” value amounted to -28.6%. The result for `CN(c1ccccc1)S(=O)(=O)c1ccc(Cl)c(C(=O)NCc2ccccc2CN2CCCC2)c1` reads -65.9%; that for `O=C(O)COc1ccccc1/C=N/NC(=O)CN1CCN(S(=O)(=O)c2ccc(Br)cc2)CC1`, 4.89%.

Regarding `Cc1cc(C(=O)N2CCN(c3ccc([N+](=O)[O-])cc3)CC2)c(C)o1`, the “hERG current change (%, negative = inhibition) at 10uM” value is reported as -73.5%. The result for `COCCNC(=O)C(=O)NNC(=O)CCc1ccccc1` reads 8.78%. The figure for `COC(=O)c1ccc(CN2CCC(n3nccc3NC(=O)C3CCCC3)CC2)cc1` is -67.7%.

As to `CC1CCCN(C(=O)C2CCN(Cc3ccc4c(c3)OCO4)CC2)C1.O=C(O)C(=O)O` (centres unmarked), the “hERG current change (%, negative = inhibition) at 10uM” value is reported as -0.604%. For the compound `Cc1cc(C)n2[nH]c(=O)c(N=Nc3cccc(C(F)(F)F)c3)c2n1`, the “hERG current change (%, negative = inhibition) at 10uM” value is -23.8%.

With `CC(C)Cn1c(N2CCN(C(=O)/C=C/c3ccccc3)CC2)nc2ccccc21`, the “hERG current change (%, negative = inhibition) at 10uM” value is recorded as -69.1%. On to `Cc1oc(-c2ccc(Cl)cc2)nc1CN1CCC(C(=O)NCCCN2CCCC(C)C2)CC1` (centres unmarked), for which the “hERG current change (%, negative = inhibition) at 10uM” value is -16.5%. Regarding `O=C(NCc1ccccc1)N1CCC(CO)(Cc2cccc(F)c2)CC1`, the “hERG current change (%, negative = inhibition) at 10uM” value is -12.8%. In the case of `COc1ccc(C(=O)NCC(=O)OCC(=O)c2cc(OC)c(OC)c(OC)c2)cc1OC`, the “hERG current change (%, negative = inhibition) at 10uM” value is reported as 28.5%.

Take `CCOC(=O)c1ccc(N2CCN(C(=O)c3ccccc3)CC2)c(NC(=O)c2ccco2)c1`: the “hERG current change (%, negative = inhibition) at 10uM” value is given as -71.5%. The figure for `CCOC(=O)N1CCN(CC(O)COc2ccc(C)c(C)c2)CC1.Cl` (centres unmarked) is 6.64%.

With `C#Cc1ccc([C@@H]2C=C(C(=O)N3CCN(Cc4ccccc4)CC3)O[C@H](OCCCCO)C2)cc1`, the “hERG current change (%, negative = inhibition) at 10uM” value is on record as -56%.

As for `C(=C\c1ccccc1)/C=N/N1CCN(Cc2ccccc2)CC1`, the “hERG current change (%, negative = inhibition) at 10uM” value is recorded as 1.45%. The result for `COc1ccccc1N1CCN(S(=O)(=O)Cc2ccccc2Cl)CC1` reads -2.74%; that for `CN(CC#CC(O)(c1ccccc1)c1ccccc1)C(C)(C)C`, -69%; that for `CCOC(=O)c1cc(-c2ccc([N+](=O)[O-])cc2)nc2c1c(=O)[nH]c(=O)n2Cc1ccccc1`, 11.9%. The figure for `O=C(CSc1nc(-c2ccc(Cl)cc2)[nH]c(=O)n1)Nc1cccc(Cl)c1` is 22.3%; for `O=C(NCC(c1cccnc1)N1CCN(c2ccc(F)cc2)CC1)c1cccc(Cl)c1` (centres unmarked) it is -66.2%. Consider `CC1CCN(CC(=O)N2CCCc3c2c(=O)oc2ccc(OCc4ccccc4)cc32)CC1`, for which the “hERG current change (%, negative = inhibition) at 10uM” value was -10.5%. Take `CCOC(=O)C1(Cc2cccc(OC)c2)CCN(CCO)CC1`: the “hERG current change (%, negative = inhibition) at 10uM” value was -54.3%. As to `COc1ccc(C2=NOC(Cn3nc(C(=O)NCC4CC4)cc3-c3ccccc3)C2)cc1` (centres unmarked), the “hERG current change (%, negative = inhibition) at 10uM” value is recorded as -65%. The result for `COc1ccccc1NC(=O)CCN1C(=O)/C(=C/c2cc(OC)c(OC)c(OC)c2)SC1=S` reads 13.8%; that for `COCCN(Cc1cc2cc3c(cc2nc1Cl)OCO3)C(=O)Nc1ccc(F)cc1`, -30%; that for `Br.Cc1ccc(N2Cc3ccccc3C2=N)cc1[N+](=O)[O-]`, -4.21%. `COc1ccccc1N(CC1CO1)S(=O)(=O)c1ccc(C)cc1` (centres unmarked): the “hERG current change (%, negative = inhibition) at 10uM” value was 18.9%. The figure for `CN(CC1CCCN(CCc2ccc(Cl)cc2)C1)C(=O)C(=O)c1ccco1` (centres unmarked) is -74.5%; for `CCCCn1c(SCC(=O)Nc2cccc(C)n2)nnc1-c1ccco1` it is -76%; for `Cc1c(C(=O)N(Cc2ccc(N(C)C)cc2)CC2CCCO2)oc2ccccc12` (centres unmarked) it is -26.5%. The figure for `CCN(C(=O)c1cc2c(=O)n3cccc(C)c3nc2n1CCCOC)C1CCCCC1` is -44.1%.

On to `COCCCNC(=O)CCc1c(C)nc2c(c(C)nn2-c2ccc(C)cc2)c1C`, for which the “hERG current change (%, negative = inhibition) at 10uM” value is recorded as -7.71%. The figure for `COc1cc(C)nc(N2CCC(C(=O)NC3CCCCC3)CC2)n1` is -3.08%; for `CCN(CC)CCCNC(=O)c1cc(-c2ccc3c(c2)OCO3)on1` it is -18.8%; for `CCOC(=O)c1c(NC(=O)c2cccs2)sc(CC)c1-c1cccs1` it is -11%. Regarding `CN1CCCN(C(=O)c2cc(-c3ccc(Cl)c(Cl)c3Cl)nc3ccccc23)CC1.Cl`, the “hERG current change (%, negative = inhibition) at 10uM” value is -69%. The figure for `COc1ccc(-c2[nH]ncc2/C=N/NC(=O)c2cccc([N+](=O)[O-])c2)cc1OC` is -62.1%; for `CN(C)S(=O)(=O)c1cccc(C(=O)NCCNC(=O)c2cccc(S(=O)(=O)N(C)C)c2)c1` it is 15.9%; for `COC(=O)c1ccc(NS(=O)(=O)c2cc3c4c(c2)C(C)C(=O)N4CCC3)cc1` (centres unmarked) it is 2.73%. Regarding `O=C(c1cc2cc(F)ccc2[nH]1)N1CCN(c2ccc(F)cc2)CC1`, the “hERG current change (%, negative = inhibition) at 10uM” value is reported as -4.93%.

On to `COc1ccccc1N(CC(O)CN1CCCCC1)S(=O)(=O)c1ccc(C)cc1` (centres unmarked), for which the “hERG current change (%, negative = inhibition) at 10uM” value is listed as -29.7%. The figure for `CN1CCC(=C(c2ccc(Cl)cc2)c2ccccn2)CC1.O=C([O-])/C=C\C(=O)[O-]` is -40.5%. `COC(=O)CCCC(=O)N(C)CC1CCCN(CCc2ccccc2C)C1` (centres unmarked): the “hERG current change (%, negative = inhibition) at 10uM” value is -53.6%. With `CC(C)Cn1c(N)c(C=O)c(=O)n(C)c1=O`, the “hERG current change (%, negative = inhibition) at 10uM” value is given as 26.4%.

As for `Nc1ccncc1`, the “hERG current change (%, negative = inhibition) at 10uM” value is on record as 5%. The result for `O=C(NC1CCN(C(=O)NCc2ccccc2)CC1)c1ccc(F)cc1` reads -15.8%; that for `CCCc1nn(C(=O)c2ccccc2)c2c1C(=O)CC(C)(C)C2`, 11.5%.

`CS(=O)(=O)c1ccccc1-c1nnc(NC(=O)COc2ccc(Cl)cc2)o1`: the “hERG current change (%, negative = inhibition) at 10uM” value was -6.82%. The figure for `COc1ccc(S(=O)(=O)N(C)c2ccc(C(=O)Nc3ccccc3C(=O)N3CCOCC3)cc2)cc1` is -6.94%; for `Cc1ccn2c(=O)nc(SCC(=O)N3CCC(C)CC3)nc2c1` it is -18.4%; for `Cc1cccc(OCC(=O)OCC(=O)N2CCN(C(=O)c3ccco3)CC2)c1C` it is -31.8%. The result for `C=CCOc1ccccc1CNc1ccccc1C` reads -15.7%; that for `CCC(C)(C)n1nnnc1CN1CCC(c2nc3ccc(C)cc3[nH]2)CC1`, -48.3%. The figure for `C=CCn1c(N2CCN(c3ccc(OC)cc3)CC2)nc2c1c(=O)n(C)c(=O)n2C` is -32.1%. In the case of `Nc1nonc1-n1nnc(C(=O)N/N=C/c2cccc(Cl)c2)c1-c1cccs1`, the “hERG current change (%, negative = inhibition) at 10uM” value was 3.81%. The figure for `CC(C)C12CN3CCN(CC(C3)/C1=N\NC(=O)Nc1ccccc1)C2` is -16.1%; for `CC1(C)CC2CC(C)(CN2CC(O)c2ccccc2)C1.O=C(O)C(=O)O` (centres unmarked) it is -42.5%; for `COCCNC(=S)NC1CC2CCCC(C1)N2Cc1cccs1` (centres unmarked) it is -26.7%. As for `COc1ccc(-n2ncc3c2CC(C)(C)CC3NC(=O)CN2CCOC2=O)cc1` (centres unmarked), the “hERG current change (%, negative = inhibition) at 10uM” value is recorded as -32.9%.

Regarding `CCN1CCN(c2c(Cl)cccc2NC(=O)c2cc3ccccc3o2)CC1`, the “hERG current change (%, negative = inhibition) at 10uM” value was determined as -23.4%.

As to `CCC(C)/C(C)=N/NC(=O)CSc1nc2ccccc2[nH]1` (centres unmarked), the “hERG current change (%, negative = inhibition) at 10uM” value was 2.26%. The figure for `C=CCNCC(=O)NN=C(c1ccccc1)c1ccccc1` is -68.5%. The result for `O=C1NC(=S)S/C1=C/c1ccc(Oc2cnccn2)cc1` reads 20%; that for `Cc1c(C(=O)Nc2ccc3oc(-c4cccnc4)nc3c2)oc2ccccc12`, -16.8%; that for `COc1ccc(N(Cc2cc3ccccc3[nH]c2=O)S(=O)(=O)c2ccccc2)cc1`, 2.91%. For the compound `O=C1Nc2ccc(Br)cc2C12NNc1ccccc1O2` (centres unmarked), the “hERG current change (%, negative = inhibition) at 10uM” value is listed as 23.9%.

Regarding `CCN(CC)c1ncnc2c1[nH]c1ccccc12`, the “hERG current change (%, negative = inhibition) at 10uM” value is listed as -21.8%. On to `CCNC(=S)NC1CC2CCCC(C1)N2CCc1ccccc1` (centres unmarked), for which the “hERG current change (%, negative = inhibition) at 10uM” value is given as -48.7%. The figure for `COC(=O)CSc1nnc(COc2ccc([N+](=O)[O-])cc2)n1C` is -47.6%; for `Cc1ccc(Nc2nc(N)nc(CSC(=S)N3CCN(c4ccccc4)CC3)n2)cc1` it is 8.32%; for `Cc1ccc2nc(N3CCC(C(=O)N4CCC5(CC4)OCCO5)CC3)sc2c1` it is -19.8%. As for `Cc1cc(OCc2cc(C(=O)N(C)CCCN3CCOCC3)no2)cc(C)c1Cl`, the “hERG current change (%, negative = inhibition) at 10uM” value is -58%.

`O=C(C1=C[C@H](c2ccc(C(F)(F)F)cc2)C[C@H](OCCCCO)O1)N1CCOCC1`: the “hERG current change (%, negative = inhibition) at 10uM” value worked out at -23.7%. The figure for `CCCn1c(SCc2cc(=O)[nH]c3ccccc23)nc2c1c(=O)n(C)c(=O)n2C` is -7.61%; for `COc1cccc(CN(C(=O)Cn2nnc(-c3ccccc3F)n2)C(C(=O)NC(C)(C)C)c2ccncc2)c1` (centres unmarked) it is -18.7%. `CN(Cc1ccccc1)C1CCCN(C(=O)c2ccc(Cl)s2)C1` (centres unmarked): the “hERG current change (%, negative = inhibition) at 10uM” value was -30.4%.

As for `Cc1ccccc1C(=O)N1CCC(C(=O)Nc2ccc3c(c2)OCO3)CC1`, the “hERG current change (%, negative = inhibition) at 10uM” value was 3.97%. `CCOc1cccc(OCCCCn2ccnc2)c1`: the “hERG current change (%, negative = inhibition) at 10uM” value was -9.04%.

With `O=C1CC(N2CCOCC2)=NN1c1ccc([N+](=O)[O-])cc1`, the “hERG current change (%, negative = inhibition) at 10uM” value was -8.54%. The figure for `CCOC(=O)CC(NC(C)=O)c1ccc([N+](=O)[O-])cc1` (centres unmarked) is -1.79%; for `CCCOc1ccc(N2CC(C(=O)Nc3ccccc3F)CC2=O)cc1` (centres unmarked) it is -3.15%; for `Br.COc1ccc(OCC(=O)NN2Cc3ccccc3C2=N)cc1` it is -18.1%. The result for `O=c1c2ccccc2nc(-c2ccccc2)n1-c1ccccc1O` reads 16.1%; that for `COc1cc(OC)c(C(=O)Nc2ccncc2)cc1OC`, 7.83%; that for `CCOc1ccc(C(=O)NCC(=O)N2CCc3ccccc3C2)cc1OCC`, 4.5%.
